Experimental data from PubChem BioAssay AID1159580 (chemical genetic matrix, 2015).
Screen size: about 5,500 compounds; about 2,000 (36%) were called active. Roughly 18% stayed inconclusive and do not appear here. The list shows a part of the results. Unmarked numbers belong to inactive results. No stated cut-off is given here; in the data, active means normalized growth mostly below about 0.91 (no sharp cut-off); inconclusive means no clear call, values can overlap the other calls; inactive means mostly above about 0.92.

Assay: chemical genetic growth profiling, strain panel (AID 1159580);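 further: tested at 20 µM; growth read once vehicle control cultures reached saturation at 30 °C; 1 = growth at the plate median or of vehicle wells; lower values mean less growth of the strain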
Details: growth OD

SMILES: CC(=O)O[C@H]1CC[C@]2(C)C3CC(=O)[C@]4(C)C(C(C)=O)=CCC4C3CC[C@H]2C1 (stereo partly drawn)
- normalized growth (S. cerevisiae deletion strains, locus YJL187C, strain SWE1 (second series), active compounds read low): 1.01
- normalized growth (S. cerevisiae deletion strains, locus YJR043C, strain POL32, active compounds read low): 1.01
- normalized growth (S. cerevisiae deletion strains, locus YKL009W, strain mrt4, active compounds read low): 0.965
- normalized growth (S. cerevisiae deletion strains, locus YKL068W, active compounds read low): 0.988
- normalized growth (S. cerevisiae deletion strains, locus YKL085W, strain MDH1 (second series), active compounds read low): 0.992
- normalized growth (S. cerevisiae deletion strains, locus YKL085W, strain MDH1, active compounds read low): 0.992
- normalized growth (S. cerevisiae deletion strains, locus YKL160W, strain elf1, active compounds read low): 0.996
- normalized growth (S. cerevisiae deletion strains, locus YKR001C, strain vps1, active compounds read low): 0.897 (active)
- normalized growth (S. cerevisiae deletion strains, locus YKR026C, strain gcn3, active compounds read low): 0.972
- normalized growth (S. cerevisiae deletion strains, locus YKR091W, strain srl3, active compounds read low): 0.993
- normalized growth (S. cerevisiae deletion strains, locus YLL001W, strain dnm1, active compounds read low): 0.986
- normalized growth (S. cerevisiae deletion strains, locus YLL026W, active compounds read low): 0.994
- normalized growth (S. cerevisiae deletion strains, locus YLL041C, strain sdh2, active compounds read low): 0.991
- normalized growth (S. cerevisiae deletion strains, locus YLR027C, strain aat2, active compounds read low): 0.993
- normalized growth (S. cerevisiae deletion strains, locus YLR039C, strain RIC1, active compounds read low): 1
- normalized growth (S. cerevisiae deletion strains, locus YLR058C, strain SHM2, active compounds read low): 1.02
- normalized growth (S. cerevisiae deletion strains, locus YLR102C, strain apc9, active compounds read low): 1
- normalized growth (S. cerevisiae deletion strains, locus YLR221C, strain rsa3, active compounds read low): 0.978
- normalized growth (S. cerevisiae deletion strains, locus YLR258W, strain gsy2, active compounds read low): 1
- normalized growth (S. cerevisiae deletion strains, locus YLR262C, strain YPT6 (second series), active compounds read low): 0.961
- normalized growth (S. cerevisiae deletion strains, locus YLR262C, strain YPT6, active compounds read low): 0.944
- normalized growth (S. cerevisiae deletion strains, locus YLR268W, strain sec22, active compounds read low): 0.965
- normalized growth (S. cerevisiae deletion strains, locus YLR320W, strain mms22, active compounds read low): 0.922
- normalized growth (S. cerevisiae deletion strains, locus YLR330W, strain CHS5, active compounds read low): 0.969
- normalized growth (S. cerevisiae deletion strains, locus YLR342W, strain FKS1 (second series), active compounds read low): 0.947
- normalized growth (S. cerevisiae deletion strains, locus YLR342W, strain FKS1, active compounds read low): 0.976
- normalized growth (S. cerevisiae deletion strains, locus YLR357W, strain rsc2, active compounds read low): 1.01
- normalized growth (S. cerevisiae deletion strains, locus YLR370C, strain arc18, active compounds read low): 1.01
- normalized growth (S. cerevisiae deletion strains, locus YLR371W, strain rom2, active compounds read low): 1.02
- normalized growth (S. cerevisiae deletion strains, locus YLR384C, strain iki3, active compounds read low): 0.984
- normalized growth (S. cerevisiae deletion strains, locus YLR418C, strain cdc73, active compounds read low): 0.839 (active)
- normalized growth (S. cerevisiae deletion strains, locus YML016C, strain PPZ1, active compounds read low): 1
- normalized growth (S. cerevisiae deletion strains, locus YML032C, strain rad52, active compounds read low): 1
- normalized growth (S. cerevisiae deletion strains, locus YML120C, strain ndi1, active compounds read low): 1
- normalized growth (S. cerevisiae deletion strains, locus YML124C, strain tub3, active compounds read low): 1
- normalized growth (S. cerevisiae deletion strains, locus YMR058W, strain fet3, active compounds read low): 0.986
- normalized growth (S. cerevisiae deletion strains, locus YMR078C, strain ctf18, active compounds read low): 0.999
- normalized growth (S. cerevisiae deletion strains, locus YMR125W, strain sto1, active compounds read low): 1.01
- normalized growth (S. cerevisiae deletion strains, locus YMR129W, active compounds read low): 0.991
- normalized growth (S. cerevisiae deletion strains, locus YMR205C, strain PFK2, active compounds read low): 0.95
- normalized growth (S. cerevisiae deletion strains, locus YMR223W, strain ubp8, active compounds read low): 0.993
- normalized growth (S. cerevisiae deletion strains, locus YMR231W, strain pep5, active compounds read low): 1.01
- normalized growth (S. cerevisiae deletion strains, locus YMR307W, strain GAS1, active compounds read low): 0.97
- normalized growth (S. cerevisiae deletion strains, locus YNL067W, strain RPL9B, active compounds read low): 1.02
- normalized growth (S. cerevisiae deletion strains, locus YNL071W, strain lat1, active compounds read low): 0.91 (active)
- normalized growth (S. cerevisiae deletion strains, locus YNL209W, strain ssb2, active compounds read low): 1.01
- normalized growth (S. cerevisiae deletion strains, locus YNL233W, strain BNI4, active compounds read low): 0.988
- normalized growth (S. cerevisiae deletion strains, locus YNL248C, strain rpa49, active compounds read low): 0.984
- normalized growth (S. cerevisiae deletion strains, locus YNL250W, strain rad50, active compounds read low): 1.01
- normalized growth (S. cerevisiae deletion strains, locus YNL271C, strain bni1, active compounds read low): 1.01
- normalized growth (S. cerevisiae deletion strains, locus YNL298W, strain CLA4, active compounds read low): 1
- normalized growth (S. cerevisiae deletion strains, locus YNL307C, strain MCK1, active compounds read low): 0.934
- normalized growth (S. cerevisiae deletion strains, locus YNL322C, strain KRE1 (second series), active compounds read low): 0.975
- normalized growth (S. cerevisiae deletion strains, locus YNR049C, strain mso1, active compounds read low): 0.99
- normalized growth (S. cerevisiae deletion strains, locus YNR052C, strain pop2, active compounds read low): 1.03
- normalized growth (S. cerevisiae deletion strains, locus YOL006C, strain TOP1, active compounds read low): 0.907
- normalized growth (S. cerevisiae deletion strains, locus YOL012C, strain htz1): 1.19
- normalized growth (S. cerevisiae deletion strains, locus YOL147C, strain pex11, active compounds read low): 1
- normalized growth (S. cerevisiae deletion strains, locus YOR001W, strain rrp6, active compounds read low): 0.995
- normalized growth (S. cerevisiae deletion strains, locus YOR061W, strain CKA2, active compounds read low): 1
- normalized growth (S. cerevisiae deletion strains, locus YOR069W, strain VPS5, active compounds read low): 0.997
- normalized growth (S. cerevisiae deletion strains, locus YOR070C, strain gyp1, active compounds read low): 1.01
- normalized growth (S. cerevisiae deletion strains, locus YOR080W, strain dia2, active compounds read low): 1.01
- normalized growth (S. cerevisiae deletion strains, locus YOR083W, strain WHI5, active compounds read low): 1
- normalized growth (S. cerevisiae deletion strains, locus YOR106W, strain vam3, active compounds read low): 1.01
- normalized growth (S. cerevisiae deletion strains, locus YOR136W, strain idh2, active compounds read low): 0.984
- normalized growth (S. cerevisiae deletion strains, locus YOR144C, strain elg1, active compounds read low): 1
- normalized growth (S. cerevisiae deletion strains, locus YOR184W, strain ser1, active compounds read low): 0.893
- normalized growth (S. cerevisiae deletion strains, locus YOR265W, strain rbl2, active compounds read low): 1
- normalized growth (S. cerevisiae deletion strains, locus YOR270C, strain vph1, active compounds read low): 0.843
- normalized growth (S. cerevisiae deletion strains, locus YOR290C, strain snf2, active compounds read low): 0.996
- normalized growth (S. cerevisiae deletion strains, locus YOR316C, strain cot1, active compounds read low): 0.996
- normalized growth (S. cerevisiae deletion strains, locus YPL051W, strain arl3, active compounds read low): 0.998
- normalized growth (S. cerevisiae deletion strains, locus YPL078C, strain atp4, active compounds read low): 0.991
- normalized growth (S. cerevisiae deletion strains, locus YPL106C, strain sse1, active compounds read low): 0.976
- normalized growth (S. cerevisiae deletion strains, locus YPL240C, strain hsp82, active compounds read low): 0.995
- normalized growth (S. cerevisiae deletion strains, locus YPL241C, strain CIN2, active compounds read low): 0.988
- normalized growth (S. cerevisiae deletion strains, locus YPR119W, strain clb2, active compounds read low): 1
- normalized growth (S. cerevisiae deletion strains, locus YPR141C, strain kar3, active compounds read low): 1
- normalized growth (S. cerevisiae deletion strains, locus YPR163C, strain tif3, active compounds read low): 0.983
- normalized growth (S. cerevisiae deletion strains, locus YPR167C, strain met16, active compounds read low): 0.994
- normalized growth (S. cerevisiae deletion strains, strain wtn01, active compounds read low): 0.973
- normalized growth (S. cerevisiae strains, strain wild type, active compounds read low): 0.996
